Bioassay records deposited in PubChem by National Center for Advancing Translational Sciences (NCATS).
In the library only some 3.3% were active in any assay of this set; here they are far more common.
AmpC no deterg = AmpC beta-lactamase inhibition without detergent | P00811 | AmpC nitrocefin hydrolysis, absorbance 480 nm, 0.0001% Triton | Potency, µM (top dose mostly 57.1 µM), without a hit: at the highest dose activity change, negative = inhibition, most hits filed as inhibitors | 0.52% of 330,000 active;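 note: plate controls were no compound for no effect and no enzyme for full effect; nearly all actives have a fitted effect of over 20% in size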
Target sequence (P00811 whole entry, looked up): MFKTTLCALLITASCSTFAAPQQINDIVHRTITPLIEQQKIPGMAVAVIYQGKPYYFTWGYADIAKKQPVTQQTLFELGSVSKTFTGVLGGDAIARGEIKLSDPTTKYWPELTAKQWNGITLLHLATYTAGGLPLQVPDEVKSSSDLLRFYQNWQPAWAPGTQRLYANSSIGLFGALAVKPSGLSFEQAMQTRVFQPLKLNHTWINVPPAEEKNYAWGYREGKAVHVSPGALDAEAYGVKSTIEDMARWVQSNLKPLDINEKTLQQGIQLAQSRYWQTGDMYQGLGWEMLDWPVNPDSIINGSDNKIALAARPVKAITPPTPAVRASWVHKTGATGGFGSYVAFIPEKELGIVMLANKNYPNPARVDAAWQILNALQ
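20 mM phosphate pH 7.0 + 0.01% (detergent screen) or 0.0001% Triton X-100; 5.3 nM AmpC reagent; cpd preinc 15 min RT; nitrocefin (800 uM stock) to start; A480 q20 s × 4 min; Activity was normalised to no-enzyme and no-compound control wells.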
Sm TGR block = S. mansoni TGR enzyme inhibition; Potency, µM (top dose mostly 114 µM), without a hit: at the highest dose activity change, negative = inhibition, hits mostly inhibitors; Q962Y6; AID 485364; 3% of 360,000 active; purified TGR, DTNB reduction, TNB absorbance 405 nm; note: nearly all actives have a fitted effect of over 60% in size
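Kinetic colorimetric format: TGR-catalysed, NADPH-driven DTNB reduction monitored via TNB absorbance. Enzyme dispensed at 20 nM; compound exposure 15 min at room temperature before reaction start.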
AmpC inh detg = AmpC beta-lactamase inhibition with detergent present; AmpC hydrolysis of nitrocefin, absorbance 480 nm, 0.01% Triton; 0.041% of 370,000 active; P00811; Potency, µM (highest dose often 114 µM), without a hit: at the top dose activity change, negative = inhibition, most hits filed as inhibitors;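 note: 0% = no-compound wells and -100% = no-enzyme wells; nearly all actives have a fitted effect of over 25% in size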
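AmpC (5.3 nM in the dispensed reagent) in 20 mM phosphate pH 7.0 with 0.01% (detergent screen) or 0.0001% Triton X-100 was preincubated with compounds for 15 min at room temperature. Nitrocefin was then added from an 800 uM solution, and hydrolysis was followed at 480 nm.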
The depositor's hits bear a star; ? = inconclusive; · = no result shown; [ ] = remark or other dose. Calls come from the whole dose curve; as a rule, active = well fitted curve in the direction sought with a large enough effect; inconclusive = small, poorly fitted or top-dose-only effect, or another doubt; inactive = no such curve, though single readings can be large; an effect the other way counts as inactive or inconclusive. Unless noted, % is set by controls: 0 for no effect and ±100 for the full control effect; potency is the fitted concentration of half-maximal effect.

SMILES | AmpC no deterg | Sm TGR block | AmpC inh detg
O=C(O)c1ccc(S(=O)(=O)/N=C2\C=C(Nc3ccccc3F)C(=O)c3ccccc32)cc1 | -21% | 45µM* | 3%
CC1(C)CC(=O)C2=C(C1)N(Cc1ccco1)C(=O)C2(NC(=O)c1cccnc1)C(F)(F)F (configuration not stated) | 32% | 20µM* | -10%
CCOc1ccc(CNC(=O)c2ccc(NC(=O)N3CCSc4ncccc43)cc2)cc1OC | · | 1% | ?
Cc1ccc(CS(=O)(=O)Cc2ccc(C(=O)N3CCC4(CC3)OCCO4)o2)cc1 | 26% | 45µM* | -2%
O=C(c1ccco1)N1CCN(C(=O)c2cc3c(s2)-c2ccccc2OC3)CC1 | 70% | 25µM* | ?
O=C(O)c1oc2ccccc2c1CN1CCN(c2ccccc2)CC1 | -24% | -15% | 2%
CCCN(C(=O)c1sc2nc3n(c(=O)c2c1C)CCCC3)c1ccccc1C | · | -15% | 18%
O=C1CC(N2CCC(c3nc4ccccc4o3)CC2)C(=O)N1c1ccc(Cl)c(C(F)(F)F)c1 (configuration not stated) | 37% | 14µM* | ?
CC1CCc2cc(F)ccc2N1C(=O)CCl (configuration not stated) | -22% | 5.6µM* | ?
c1ccc(C2CC3CC(c4ccco4)N2O3)cc1 (configuration not stated) | ? | 35µM* | -1%
c1csc(CNc2ccc3c(c2)OCCO3)c1 | -22% | 31% | -4%
O=C(O)CC/C(=N\Nc1ccc([N+](=O)[O-])cc1S(=O)(=O)N1CCOCC1)c1cccs1 | -21% | 40µM* | 4%
CC(/C=C/c1ccc(Cl)o1)=C\C(=O)O | -12% | 8.9µM* | -1%
CC1CCN(S(=O)(=O)c2ccc3c(ccn3CCC(=O)NCc3ccccc3F)c2)CC1 | · | 9% | 12%
CCCNC(=O)c1ccc2nc(-c3ccccc3)c(-c3ccccc3)nc2c1 | ? | -12% | 1%
Cc1ccc(Nc2ncnc3nc[nH]c23)cc1Cl | 6% | 4% | -15%
COc1ccc(NC(=O)CCS(=O)(=O)c2cc(Br)cc3c2N(C(C)=O)CC3)c(OC)c1 | · | ? | 0%
NS(=O)(=O)c1ccc(NCCCn2ccnc2)c([N+](=O)[O-])c1 | -13% | 0% | -4%
COc1cc2ncnc(NCc3ccc(C)cc3)c2cc1OC | 83% | -3% | -1%
O=C(O)/C=C/C(O)c1ccc(Cl)cc1 (configuration not stated) | -18% | 25µM* | ?
Cc1ccc(N2C(=O)NC(=O)/C(=C\C=C\c3ccco3)C2=O)cc1 | -33% | 11µM* | 6%
COc1ccc(N2CSC3=C(C#N)C(c4cccc(OC)c4OC)CC(=O)N3C2)cc1 (configuration not stated) | -46% | 22µM* | -11%
CC(NC(=O)CN1C(=O)COc2ccc(S(=O)(=O)N3CCCCCC3)cc21)c1ccccc1 (configuration not stated) | · | -1% | -10%
Cc1cccc(C2=N/C(=C\c3cccnc3)C(=O)O2)c1 | -30% | -16% | 0%
c1cncc(C2CCCCN2)c1 (configuration not stated) | -14% | -1% | 2%
SMILES | AmpC no deterg | Sm TGR block | AmpC inh detg
Cc1oc2ncn(CC(C)C)c(=O)c2c1C(=O)NCCCN1CCC(C)CC1 | · | -8% | -6%
CC(OC(=O)COc1ccc(Nc2ccccc2)cc1)C(=O)N(C)c1ccccc1 (configuration not stated) | 40µM* | ? | 4%
COc1ccc(N2C(=O)[C@H]3[C@@H](C2=O)C2c4ccccc4C=NN2[C@H]3C(=O)C(C)(C)C)cc1 (some centres not stated) | 15% | 4% | -9%
CCOc1ccccc1CN(CCc1ccc2c(c1)OCO2)Cc1cccc(OC)c1OC | · | -3% | 5%
O=C(c1cc2c(s1)-c1ccccc1OC2)N1CCN(c2ccc(F)cc2)CC1 | · | 24% | 22%
CCc1nnc(NS(=O)(=O)c2ccc(NC(=S)NC(=O)c3ccccc3)cc2)s1 | -36% | 40µM* | -5%
CCC(Sc1ncc(S(=O)(=O)c2ccc(C)cc2)c(=O)[nH]1)C(=O)Nc1cc(C)ccc1C (configuration not stated) | · | -8% | 3%
COc1cc(C(=O)O/N=C2\C=CC(=O)C=C2C)cc(OC)c1OC | -16% | 3.2µM* | ?
Cc1cccc(C)c1NC(=O)c1ccc2c(c1)N(Cc1cccc(Cl)c1)C(=O)c1ccccc1S2=O (configuration not stated) | · | 7% | 6%
Oc1c(C(c2ccc(Cl)cc2Cl)N2CCN(Cc3ccccc3)CC2)sc2nc(-c3ccco3)nn12 (configuration not stated) | · | 2% | 6%
Nc1nc(CCl)nc(Nc2ccc3ccccc3c2)n1 | -15% | 16µM* | 1%
Cc1oc(-c2ccc(Cl)cc2)nc1CS(=O)CC(=O)NC1CCCC1 (configuration not stated) | 60% | 8.9µM* | -8%
Cc1cc2n(n1)SC(Nc1cccc3ccccc13)N2 (configuration not stated) | -33% | ? | 2%
CCN1CCN(C(c2ccc(F)cc2)c2sc3nc(-c4ccco4)nn3c2O)CC1 (configuration not stated) | · | 5% | 7%
Cn1cc(Cl)c(C(=O)Nc2nc3ccccc3s2)n1 | 3% | 3% | 1%
Cc1ccc(C(=O)NC(=C(Cl)Cl)S(=O)(=O)c2ccc(Cl)cc2)cc1 | -33% | · | 3%
COc1ccc(C(=O)Nc2cc3cc(Cl)ccc3oc2=O)cc1OC | · | 0% | 4%
CN(c1ccccc1)S(=O)(=O)c1nnc(NC(=O)c2ccco2)s1 | -19% | -64% | 0%
Cc1ccc(S(=O)(=O)N2CCC(C(=O)N[C@@H](C)C(=O)Nc3ccc4c(c3)OCO4)CC2)cc1 | 8% | -14% | 35µM*
CN(C)CC/C=C1\c2cc(F)ccc2CSc2ccccc21 | 27% | -1% | ?
CCOC(=O)c1cccc(NC(=O)c2cnc3sc(N4CCOCC4)nn3c2=O)c1 | · | 13% | 2%
COc1ccc2nc(NC(=O)c3nc(S(=O)(=O)Cc4cccc(C)c4)ncc3Cl)sc2c1 | · | ? | 7%
CCCOc1ccc(C2C(=O)N(C3CCCCCC3)CC(=O)N2Cc2ccc(OC)cc2)cc1OC (configuration not stated) | · | -1% | 1%
Cc1ccc(C2=NN(CC(=O)NC(C)c3ccccc3)C(=O)CC2)cc1 (configuration not stated) | · | -1% | 0%
CN(C)CCC=C1c2ccccc2CCc2ccccc21 | 22% | 7.1µM* | -9%
SMILES | AmpC no deterg | Sm TGR block | AmpC inh detg
O=C(NCCN1CCN(Cc2ccccc2)CC1)C1c2ccccc2C(=O)N2CCc3ccccc3C12 (configuration not stated) | 63% | -31% | ?
CCC(C(=O)N1CCN(c2ccccc2F)CC1)n1nc(C)c2sc3ccccc3c2c1=O (configuration not stated) | · | -2% | 26%
CCN1c2cc(C)ccc2-n2cccc2C12CCN(C(=O)Nc1cc(OC)c(OC)c(OC)c1)CC2 | · | 3% | 13%
CCCC[C@]12Cc3ccccc3C(O1)c1c(cc(-c3ccccc3)oc1=O)O2 | -31%[11.4 µM] | 3.2µM* | -11%[22.9 µM]
CCN(CC)CCCNC(=O)CSc1nc(-c2ccc(OC)cc2)cc(C(F)(F)F)n1 | · | 16% | -5%
O=C(c1ccc2c(c1)OCCO2)N(Cc1cccnc1)c1nc2c(F)cccc2s1 | · | 11% | 14%
OCCOCCN1CCN(C(c2ccccc2)c2ccc(Cl)cc2)CC1 (configuration not stated) | 150% | 0% | -11%
O=C(NCc1cccs1)c1ccc(CSc2nc3ccncc3n2Cc2cccc(F)c2)cc1 | · | 2% | -5%
